Growth data for 39 molecules are collected here from PubChem BioAssay (NCI).

The structures appear in SMILES notation. “And” between values parts separate entries of the source, which are not always exact repeats. Equal values may be shown once. This is part of a sample that, as a whole, favours compounds with a hit. Of some 83,000 tested, about 20% had one in any assay.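 Plates (96-well) were seeded with cells, treated with compound at one concentration, and incubated for 48 hours before percent growth was determined.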 Unmarked numbers belong to inactive results. The source made the active and inactive calls.

The subject of the first assay is MDA-MB-435 melanoma. The experiment in a line: NCI-60 one-dose screen, 48 h (100 = growth as untreated, 0 = no growth, -100 = all killed). Particulars: 10 µM. The procedure:
Growth inhibition of the MDA-MB-435 human Melanoma tumor cell line is measured as a screen for anti-cancer activity. Cells are grown in 96 well plates and exposed to the test compound for 48 hours. Compounds are tested at a single concentration, which is 10^-5 M for most compounds. The reported endpoint is percent growth (GI% or GIPRCNT), where numbers from 0 - 100% represent growth inhibition, and numbers from -100% - 0 represent cell death. For example, a value of 40 represents 60% growth inhibition. A value of 0 means no net growth occurred over the course of the experiment. A value of -40 indicates 40% of cells at the beginning of the experiment died by the end of the experiment. A value of -100 means all cells are dead at the end of the experiment.
NCI-60 Human Tumor Cell Lines Screen was performed using the standard one-dose NCI protocol, which is described in more detail at https://dtp.cancer.gov/discovery_development/nci-60/default.htm.
Compounds with GIPRCNT values below 10 were considered active. Activity score was based on GIPRCNT using the following formula: […]
Score is 0 for GIPRCNT values of 100 or above, 50 for GIPRCNT values of 0, and 100 for GIPRCNT values of -100.
In the case of `COc1ccc(C(=O)/C=C/c2ccc(OCc3ccc(Cl)cc3)cc2)cc1OC`, the growth was 90.7%.

Staying with this assay, now noted: 10 µM unless noted.
Turning to `COCCn1cc(-c2csc(-c3cn(C)c4ccc(F)cc34)n2)c2cccnc21`, the growth is 40.8%.

As for `O=[N+]([O-])c1ccc2[nH]c3nccc(NCc4cccc(Cl)c4)c3c2c1`, the growth is 77%.

With `O=C1/C(=C/c2cn(-c3ccccc3)nc2-c2ccccc2)SC(=S)N1c1ccc(Cl)cc1`, the growth is 74.1%.

`COc1cc(F)c(/C=C/c2cc(/C=C/c3cc(OC)c(OC)cc3F)n(-c3cc(F)cc(F)c3)n2)cc1OC`: the growth is -4.07% (active).

In the case of `CCN(CC)CCOc1ccccc1C`, the growth is 106%.

On to `C#CCn1cnc2cnc(Nc3cccc(NC(=O)CCl)c3)nc21`, for which the growth was -19.6% [6.25 µM] (active).

As to `CC12CCC(C(=O)CC1=O)C2(C)C` (stereo not given), the growth is 106% and 110%.

As to `COc1ccc(Nc2ncnc3ccc(-c4cncc(NS(C)(=O)=O)c4)cc23)cc1Cl`, the growth is 49.1%.

For the molecule `CC(=O)Nc1c(I)c(NC(C)=O)c(I)c(C(=O)O)c1I`, the growth was 101% and 102%.

`NS(=O)(=O)c1ccc(C(=O)N=Nc2c(O)[nH]c3c(F)cccc23)cc1`: the growth was 107%.

Regarding `CC(=NCc1ccccc1)c1ccc(O)cc1O`, the growth was 114%.

For the molecule `O=C(N/N=C/c1ccc(O)cc1O)c1cccc(Nc2ccnc(C(F)(F)F)c2)c1`, the growth is 41%.

As to `N#CC1C(=O)c2ccccc2C1c1ccccc1` (stereo not given), the growth was 104% and 102%.

`O=C1/C(=C/c2ccc(-c3cccc(C(F)(F)F)c3)o2)SC(=S)N1CCc1ccc(O)cc1`: the growth was 52.6%.

On to `COc1cc(-c2[nH]ncc2Nc2ccc(Cl)cc2)cc(OC)c1OC`, for which the growth is 55.5%.

With `CCCCC#Cc1c(/C=C(\CCCC)SCC)n(C)c(=O)[nH]c1=O`, the growth was 104%.

On to `O=S(=O)(Nc1ccc(F)cc1)c1ccc(-c2cnc(C3CC3)o2)cc1`, for which the growth is -10.3% (active).

`N=C(N)c1ccc(-c2ccc(-c3ccc(F)cc3)s2)nc1`: the growth is 70.2%.

Turning to `Cc1ccc(NC(=O)N/C(N)=N/c2nc(=O)c3ccccc3s2)cc1`, the growth is 87.5%.

Take `OB(O)c1ccsc1-c1nc2ccc3[nH]ncc3c2c2c1CCCC2`: the growth was 27%.

`Nc1nc(CSc2n[nH]c(N)n2)nc(Nc2ccccc2)n1`: the growth is 94.7%.

Consider `O=C(/C=C/c1ccc(F)cc1)Nc1ncc(Cc2ccc(F)cc2)s1`, for which the growth is -48.2% (active).

For the molecule `CNC(=O)c1cc(Oc2ccc3nc(NC(=O)Nc4ccc(C(F)(F)F)cc4)sc3c2)ccn1`, the growth was 40.9%.

As for `O=C(/C=C\c1ccc(Cl)c(Cl)c1)c1ccccc1`, the growth was 70.5% and 100%.

In the case of `CC(=O)c1c(C)nc2ccccc2c1/C=C/c1cccc(C)c1`, the growth is 5.84% (active).

In the case of `[2H]C([2H])([2H])Oc1cccc(/C=C/C(=O)/C=C(/C=C/c2cccc(OC([2H])([2H])[2H])c2OC([2H])([2H])[2H])OB(F)F)c1OC([2H])([2H])[2H]`, the growth is 57%.

For `N#C/C(=N\Nc1ccc(Cl)cc1)C(=O)Nc1cc(-c2ccccc2)nn1-c1ccccc1`, the growth was 28.6%.

On to `Cc1ccc(C(=O)Nc2nc3c(s2)CN(Cc2ccccc2)CC3)cn1`, for which the growth was 7.68% (active).

For the molecule `C/C=C(/C)C(=O)O[C@@H]1CC(C)(C)CC2C34OC(=O)[C@@]21CC[C@@]3(C)[C@]1(C)CCC2C(C)(C)C(=O)CC[C@]2(C)C1C[C@@H]4Cl` (stereo not given in full), the growth was 102%.

Regarding `COc1ccc2c(c1)c(C(=O)c1nc(-c3cn(C)c4ccccc34)no1)cn2C`, the growth was 76.7%.

For the molecule `O=[N+]([O-])c1ccc(S(=O)Cc2ccccc2)c([N+](=O)[O-])c1` (stereo not given), the growth is 76.2% and 78%.

With `Brc1ccc(/C=C(/C2=NCCN2)n2ccc3ccccc32)cc1`, the growth is 58.2%.

In the case of `CC1=C2[C@@H](CC1)[C@]1(C)O[C@@](C3CC3)(C[C@H]1OC(=O)CO)[C@H]2OC(=O)/C=C/c1ccccc1`, the growth was 104%.

As for `O=C(NCCCN1CCCCC1)c1ccc(-c2nc3ccc4[nH]ncc4c3c3c2CCCC3)cc1`, the growth is 26.7%.

In the case of `C=C(CNCCO)[C@@H]1CC[C@]2(CO)CC[C@]3(C)[C@H](CC[C@@H]4[C@@]5(C)CCC(NCCc6ccc(O)cc6)C(C)(C)[C@@H]5CC[C@]43C)[C@@H]12` (stereo not given in full), the growth was -95.5% (active).

Take `Cc1ccc(-c2nc([P+](c3ccccc3)(c3ccccc3)c3ccccc3)c(Nc3ccccc3)o2)cc1`: the growth is -32.9% (active).

Regarding `N#Cc1cc(-c2ccnc(Nc3ccc(NC(=O)CCl)cc3)n2)ccc1N1CCCC1`, the growth was -47.6% (active).

On to `CC12OC(CC(O)C1O)n1c3ccccc3c3c4c(c5c6ccccc6n2c5c31)C(=O)N(CCN1CCOCC1)C4=O` (stereo not given), for which the growth is 21.7%.

The same assay, now with this note: 100 µM.
`COc1ccc(C(=O)/C=C/c2ccc(OCc3ccc(Cl)cc3)cc2)cc1OC`: the growth is 43.7%.
